“And” between values parts separate entries of the source, which are not always exact repeats. Equal values may be shown once. This is part of a sample that, as a whole, favours compounds with a hit. Of some 79,000 tested, about 15% had one in any assay. Values without a mark were called inactive. The source made the active and inactive calls. Rule as the data show it: active = growth inhibition above about 70%; inactive = the rest.
Experiment: NCI Yeast Anticancer Drug Screen. Data for the mec2-1 strain (AID 157)
Details: S. cerevisiae mec2-1 strain, at 5.0 µM (retest, dose inferred, filed as 0.5), stronger effect = higher value
Protocol: Growth inhibition of yeast strains with defined genetic alterations is measured as a screen for potential anti-cancer activity. Selected strains with alterations in DNA damage repair or cell cycle control were exposed to compounds and growth inhibition was measured relative to vehicle treated controls. The strain used in this assay is mec2-1

| Structure (SMILES) | growth inhibition |
| --- | --- |
| O=C([O-])C(F)(F)C(F)(F)F.[C-]#[O+].[C-]#[O+].[C-]#[O+].[C-]#[O+].[C-]#[O+].[Re] | 13% |
| COC([CH2][Hg])CN1C(=O)c2cc(C)c(C)cc2C1=O (stereo unspecified) | 100% (active) |
| CN1C(=O)C2(C)SSC1(C)C(=O)N2C | 27% |
| O=C(NCC1(O)N=C(c2ccc(F)cc2)c2ccsc2-n2cccc21)c1ccc(Cl)cc1Cl (stereo unspecified) | -2% |
| O=C([CH-]C(=O)c1ccccc1)c1ccccc1.O=C([CH-]C(=O)c1ccccc1)c1ccccc1.[CH2-]CCC.[CH2-]CCC.[Sn+4] | 91% (active) |
| COC1CC2C=C(C)/C=C/C=C/C(=O)NC(c3ccccc3)C/C=C/CCC(O)CC(=O)C2=C1O (stereo unspecified) | 98% (active) |
| CC[CH](C)[Sn](=[O])[c]1ccccc1 (stereo unspecified) | 28% |
| O=C(N/N=C/c1cc(Br)cc(Br)c1[O-])c1ccccc1O.O=C(N/N=C/c1cc(Br)cc(Br)c1[O-])c1ccccc1O.[Zn+2] | 96% (active) |
| CCCC1CC[N-]CC1.CCCC1CC[N-]CC1.N#C[S-].N#C[S-].[Cd] | 10% |
| CCCCCCCCCCCCCC(=O)[O][Hg][c]1ccccc1 | 100% (active) |

Same assay, conditions: S. cerevisiae mec2-1 strain, at 50.0 µM (retest, dose inferred, filed as 5.0), stronger effect = higher value

| Structure (SMILES) | growth inhibition |
| --- | --- |
| O=C([O-])C(F)(F)C(F)(F)F.[C-]#[O+].[C-]#[O+].[C-]#[O+].[C-]#[O+].[C-]#[O+].[Re] | 13% |
| COC([CH2][Hg])CN1C(=O)c2cc(C)c(C)cc2C1=O (stereo unspecified) | 100% (active) |
| CN1C(=O)C2(C)SSC1(C)C(=O)N2C | 95% (active) |
| O=C(NCC1(O)N=C(c2ccc(F)cc2)c2ccsc2-n2cccc21)c1ccc(Cl)cc1Cl (stereo unspecified) | 44% |
| O=C([CH-]C(=O)c1ccccc1)c1ccccc1.O=C([CH-]C(=O)c1ccccc1)c1ccccc1.[CH2-]CCC.[CH2-]CCC.[Sn+4] | 99% (active) |
| COC1CC2C=C(C)/C=C/C=C/C(=O)NC(c3ccccc3)C/C=C/CCC(O)CC(=O)C2=C1O (stereo unspecified) | 99% (active) |
| CC[CH](C)[Sn](=[O])[c]1ccccc1 (stereo unspecified) | 93% (active) |
| O=C(N/N=C/c1cc(Br)cc(Br)c1[O-])c1ccccc1O.O=C(N/N=C/c1cc(Br)cc(Br)c1[O-])c1ccccc1O.[Zn+2] | 96% (active) |
| CCCC1CC[N-]CC1.CCCC1CC[N-]CC1.N#C[S-].N#C[S-].[Cd] | 59% |
| CCCCCCCCCCCCCC(=O)[O][Hg][c]1ccccc1 | 99% (active) |

Same assay, conditions: S. cerevisiae mec2-1 strain, at 50.0 µM, stronger effect = higher value

| Structure (SMILES) | growth inhibition |
| --- | --- |
| [Cu+2].[O-]c1ccc2ccccc2c1N=Nc1ccccc1.[O-]c1ccc2ccccc2c1N=Nc1ccccc1 | -13.1% |
| CCCCCCCCCCC[CH2][Hg][CH2]CCCCCCCCCCC | -1.05% |
| O=[N+]([O-])c1ccc(Cl)c([N+](=O)[O-])c1 | 98.5% (active) |
| Cc1cccc(NC(=O)CCl)c1 | -23.4% |
| O=C([O-])C(F)(F)C(F)(F)F.[C-]#[O+].[C-]#[O+].[C-]#[O+].[C-]#[O+].[C-]#[O+].[Re] | 92% (active) |
| COC([CH2][Hg])CN1C(=O)c2cc(C)c(C)cc2C1=O (stereo unspecified) | 99.7% (active) |
| CN1C(=O)C2(C)SSC1(C)C(=O)N2C | 93.8% (active) |
| O=C(NCC1(O)N=C(c2ccc(F)cc2)c2ccsc2-n2cccc21)c1ccc(Cl)cc1Cl (stereo unspecified) | 95.5% (active) |
| O=C([CH-]C(=O)c1ccccc1)c1ccccc1.O=C([CH-]C(=O)c1ccccc1)c1ccccc1.[CH2-]CCC.[CH2-]CCC.[Sn+4] | 93.2% (active) |
| CC(=O)SCCC(NC(=S)Nc1ccccc1)P(=O)(Oc1ccccc1)Oc1ccccc1 (stereo unspecified) | 10.3% |
| COC1CC2C=C(C)/C=C/C=C/C(=O)NC(c3ccccc3)C/C=C/CCC(O)CC(=O)C2=C1O (stereo unspecified) | 92.8% (active) |
| C[C@]12CC[C@H](O)C[C@H]1CC[C@@H]1[C@@H]2CC[C@]2(C)[C@@H](C3=CC(=O)OC3)[C@@H](O)C[C@]12O | -15.8% |
| O=[N+]([O-])c1ccc(/C=N\NP(Br)(c2ccccc2)(c2ccccc2)c2ccccc2)cc1 | 0.3% |
| CC[CH](C)[Sn](=[O])[c]1ccccc1 (stereo unspecified) | 80.7% (active) |
| COc1ccc2n[se]nc2c1 | 28.1% |
| O=C(N/N=C/c1cc(Br)cc(Br)c1[O-])c1ccccc1O.O=C(N/N=C/c1cc(Br)cc(Br)c1[O-])c1ccccc1O.[Zn+2] | 90.7% (active) |
| Cc1ccc(O)c(CN2CCN(Cc3cc(C)ccc3O)CC2)c1 | 15.8% |
| O=C1NC(=O)C(CC(Br)CBr)(c2ccccc2)C(=O)N1 (stereo unspecified) | -1.45% |
| CC(C)CC(N)C(=O)O (stereo unspecified) | -4.8% and 9.15% |
| ClC(OC(Cl)C(Cl)(Cl)Cl)C(Cl)(Cl)Cl (stereo unspecified) | 6.1% |
| CCCCCCCCCCCCCC(=O)[O][Hg][c]1ccccc1 | 99.6% (active) |

From PubChem BioAssay (NCI)
